Results published in the supplement of paper PMC10981050.
“And” between values parts separate entries of the source, which are not always exact repeats. Equal values may be shown once. Where a name gives a salt, the structure may show the parent alone.

How the values were obtained:
Experiment in all cases: cell viability relative to vehicle control; higher = less cytotoxic
Details in all cases: 10 µM
K562 = test system: K562
In short: (§1)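 Each screen used CRISPR-edited mutant and wild-type clones from four leukaemia lines. Compounds were acoustically dispensed at a single 10 µM dose, and CellTiter-Glo luminescence was read after 48 h with the supernatant first removed. Viability was analysed in Genedata Screener and given as percent of the on-plate vehicle control.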

MARIMO = test system: MARIMO
In short: as §1

MOLM14 = test system: MOLM14
In short: as §1

OCI-AML2 = test system: OCI-AML2
In short: as §1

SMILES | cell viability (K562; SRSF2 genotype: SRSF2 P95H/wt) | cell viability (K562; SRSF2 genotype: SRSF2 wt/wt) [%] | cell viability (MARIMO; SRSF2 genotype: SRSF2 P95H/wt) [%] | cell viability (MARIMO; SRSF2 genotype: SRSF2 wt/wt) [%] | cell viability (MOLM14; SRSF2 genotype: SRSF2 P95H/wt) [%] | cell viability (MOLM14; SRSF2 genotype: SRSF2 wt/wt) [%] | cell viability (OCI-AML2; SRSF2 genotype: P95H/wt) [%] | cell viability (OCI-AML2; SRSF2 genotype: wt/wt) [%]
Cc1c(O)c(=O)ccn1C [Deferiprone] | 96.7% and 92.2% | 93.6 | 90.6 | 102 | 87 | 93.9 | 90.5 | 96.3
O=C(O)COc1nn(Cc2ccccc2)c2ccccc12 [Bendazac] | 103% and 104% | 108 | 106 | 111 | 103 | 106 | 111 | 115
CN(C)CC(=O)Nc1ccc2[nH]c(=O)c3ccccc3c2c1 | 97.7% and 93.8% | 94.9 | 100 | 94.6 | 89.1 | 96 | 91.6 | 98.4
CCN(CC)CC(=O)Oc1ccc(NC(C)=O)cc1 [Propacetamol hydrochloride] | 90.2% and 83.3% | 86.5 | 94.2 | 90.2 | 93.6 | 94.7 | 86.4 | 96.7
CN1CCC(=C2c3ccccc3CCc3sccc32)CC1 [Pizotifen malate] | 89.7% and 97% | 95.2 | 76.9 | 83.8 | 76.5 | 90.1 | 81.4 | 83
CC1OC(OC2C(OC3CC4(C)C(CC(O)C5C(C6(C)CCC(C(C)(C)O)O6)CCC54C)C4(C)CCC(O)C(C)(C)C34)OC(CO)C(O)C2O)C(O)C(O)C1O (stereo not drawn) [Pseudoginsenoside F11] | 107% and 104% | 111 | 107 | 103 | 113 | 108 | 103 | 98.4
COC(=O)C1=CO[C@@H](O[C@@H]2O[C@H](CO)[C@@H](O)[C@H](O)[C@H]2O)[C@@H]2[C@H](C)O[C@@H](O)C[C@H]12 [Morroniside] | 93.4% and 87.6% | 93 | 85.3 | 97.1 | 88.1 | 89.3 | 88.8 | 106
CC(COc1ccccc1)N(CCCl)Cc1ccccc1 (stereo not drawn) [Phenoxybenzamine HCl] | 66.1% and 73.8% | 63.2 | 67.3 | 72.5 | 57.5 | 62.7 | 54.4 | 62.1
CC(NCCc1ccc(O)cc1)C(O)c1ccc(O)cc1 (stereo not drawn) [Ritodrine hydrochloride (Yutopar)] | 106% and 102% | 96.3 | 100 | 106 | 98.6 | 99.8 | 104 | 107
Cc1ccc(S(=O)(=O)Nc2nc3ccccc3nc2Nc2ccc3nsnc3c2)cc1 [XL147 analogue] | 95.3% and 101% | 105 | 97.6 | 104 | 99.2 | 98.7 | 101 | 94.5
COc1ccc(CCc2nc3cc(-c4c(C)noc4C)ccc3n2C[C@H](C)N2CCOCC2)cc1Cl | 80.9% and 86.9% | 73.8 | 76.9 | 70.5 | 47.4 | 42.5 | 45.7 | 60.6
CS(=O)(=O)CCNCc1ccc(-c2ccc3ncnc(Nc4ccc(OCc5cccc(F)c5)c(Cl)c4)c3c2)o1 [Lapatinib] | 40.9% and 35.3% | 35.8 | 83.2 | 77.6 | 75.4 | 75.6 | 22.2 | 45.5
CCN1CCN(Cc2ccc(Nc3ncc(F)c(-c4cc(F)c5nc(C)n(C(C)C)c5c4)n3)nc2)CC1 | 1.86% and 0.59% | 0.69 | 0.46 | 0.64 | 0.3 | 0.31 | 0.29 | 0.39
CNS(=O)(=O)C[C@H]1CC[C@H](N(C)c2[nH]cnc3nccc2-3)CC1 [Oclacitinib maleate] | 95.6% and 99.2% | 103 | 95.5 | 102 | 55.9 | 73 | 77.5 | 72.5
Cn1cc(C2=C(c3cccc(N)c3)C(=O)NC2=O)c2ccccc21 | 51.4% and 36.7% | 58.5 | 65.4 | 86 | 59.8 | 72.1 | 78.8 | 101
CCCCc1nc2cc(/C=C/C(=O)NO)ccc2n1CCN(CC)CC [SB939 (Pracinostat)] | 1.57% and 13.7% | 4.32 | 9.81 | 13.9 | 1.19 | 0.63 | 4.26 | 6.25
CC(=O)OCC1=C(C(=O)O)N2C(=O)C(NC(=O)CSC(=NC(C)C)NC(C)C)C2SC1 (stereo not drawn) [Cefathiamidine] | 103% and 98.2% | 103 | 103 | 110 | 96.1 | 104 | 102 | 113
Cc1onc(-c2c(F)cccc2Cl)c1C(=O)N[C@@H]1C(=O)N2[C@@H]1SC(C)(C)[C@@H]2C(=O)O [Flucloxacillin sodium] | 96.6% and 89.9% | 94.3 | 100 | 108 | 95.6 | 96.5 | 99.6 | 107

SMILES | cell viability (K562; SRSF2 genotype: SRSF2 P95H/wt) | cell viability (K562; SRSF2 genotype: SRSF2 wt/wt) [%] | cell viability (MARIMO; SRSF2 genotype: SRSF2 P95H/wt) [%] | cell viability (MARIMO; SRSF2 genotype: SRSF2 wt/wt) [%] | cell viability (MOLM14; SRSF2 genotype: SRSF2 P95H/wt) [%] | cell viability (MOLM14; SRSF2 genotype: SRSF2 wt/wt) [%] | cell viability (OCI-AML2; SRSF2 genotype: P95H/wt) [%] | cell viability (OCI-AML2; SRSF2 genotype: wt/wt) [%]
CCOC(=O)/C=C\C(=O)OCC [Diethylmaleate] | 102% and 96.1% | 99.8 | 97.5 | 109 | 104 | 105 | 98.9 | 111
c1cncc(-c2cn[nH]n2)c1 | 78.5% and 56.7% | 64.2 | 88.4 | 96.6 | 88.6 | 99.2 | 31.8 | 34.6
CC1=C[C@]2(O)O[C@@]3(CC2=C(C)C)[C@@H](C)CC[C@@H]13 [Curcumenol] | 106% and 103% | 99.5 | 96.5 | 109 | 102 | 99 | 88.6 | 99
CO/N=C(\C(=O)N[C@@H]1C(=O)N2C(C(=O)OC(C)OC(C)=O)=C(COC(N)=O)CS[C@H]12)c1ccco1 (stereo partly drawn) [Cefuroxime axetil] | 103% and 102% | 96.2 | 99.6 | 104 | 101 | 107 | 111 | 105
S=C(NCc1ccc2c(c1)OCO2)N1CCN(c2ncnc3c2oc2ccccc23)CC1 [Amuvatinib (MP-470)] | 62.3% and 74.9% | 64.2 | 50.3 | 41.5 | 68.2 | 76.4 | 28 | 42.5
C#Cc1cccc(Nc2ncnc3cc4c(cc23)OCCOCCOCCO4)c1 [Icotinib] | 96.1% and 94% | 94.2 | 92.4 | 98.3 | 92.3 | 98.4 | 94.9 | 94.5
Cc1[nH]c2ccccc2c1C1=C(NCCc2ccc(F)cc2)C(=O)N(C)C1=O | 97% and 105% | 102 | 94.9 | 100 | 99.4 | 105 | 100 | 89.8
COc1ccc(-c2oc3c(CC=C(C)C)c(O[C@@H]4O[C@H](CO)[C@@H](O)[C@H](O)[C@H]4O)cc(O)c3c(=O)c2O[C@@H]2O[C@@H](C)[C@H](O)[C@@H](O)[C@H]2O[C@@H]2O[C@@H](C)[C@H](O)[C@@H](O)[C@H]2O)cc1 [Epmedin C] | 104% and 108% | 106 | 100 | 103 | 107 | 105 | 103 | 107
CCCCCCOC(=O)c1cc(=O)c(O)c2c(O)c(O)c(OC)cc2c1 | 14.8% and 16.8% | 46.8 | 45.2 | 45.2 | 61.5 | 58.9 | 19.8 | 42.4
CO[C@H]1C[C@H](O[C@@H]2/C(C)=C/C[C@@H]3C[C@@H](C[C@]4(CC[C@H](C)[C@@H](C5CCCCC5)O4)O3)OC(=O)[C@@H]3C=C(C)/C(=N/O)[C@H]4OC/C(=C\C=C\[C@@H]2C)[C@]43O)O[C@@H](C)[C@@H]1O [Selamectin] | 16.6% and 37.1% | 27.3 | 3.71 | 4.17 | 38.4 | 17 | 10.6 | 24.5
COc1ccc(Cl)c(Nc2nc3ccccc3nc2NS(=O)(=O)c2cccc(NC(=O)C(C)(C)N)c2)c1 [Pilaralisib (XL147)] | 87.3% and 96.2% | 84 | 68.6 | 66 | 59.3 | 55 | 52.3 | 54.6
O=C(O)C(Cc1c[nH]c2ccccc12)N1C(=O)c2ccccc2C1=O (stereo not drawn) | 104% and 96.9% | 103 | 96.8 | 104 | 99.2 | 99.3 | 93.2 | 98.5
Cc1ccc(=O)n(-c2ccccc2)c1 [Pirfenidone] | 104% and 107% | 103 | 103 | 103 | 97.1 | 98.8 | 109 | 106
Cc1cc(O)c(C(=O)CCC(C)C)c(=O)o1 [Pogostone] | 104% and 98.3% | 101 | 95.7 | 106 | 96.5 | 99.5 | 95.9 | 99.5
O=C(Nc1cccc(Cl)c1)c1ccccn1 | 99.3% and 105% | 97 | 98.5 | 109 | 112 | 114 | 96.2 | 97
CCC[C@@H]1C[C@@H](C(=O)N[C@@H]([C@H]2O[C@H](SC)[C@H](O)[C@@H](O)[C@H]2O)[C@H](C)Cl)N(C)C1 [Clindamycin] | 96.3% and 99.1% | 103 | 104 | 106 | 95.3 | 99.8 | 113 | 98.9
Fc1ccc([C@@H]2CCNC[C@H]2COc2ccc3c(c2)OCO3)cc1 [Paroxetine mesylate] | 34.1% and 53.1% | 49.5 | 39 | 35.6 | 33.4 | 38.1 | 28.7 | 39.2
O=C1Nc2ccc(CN3C(=O)CSC3=O)cc2/C1=C/c1cc(CN2CCOCC2)c[nH]1 | 98.7% and 100% | 103 | 97.1 | 100 | 92 | 100 | 97.6 | 91
